# Records with an inconclusive call do not appear. A call without a number means that no potency is given here. Unmarked numbers belong to inactive results. Active and inactive are the calls of the source. Calls come from the whole dose curve; as a rule, active = well fitted curve in the direction sought with a large enough effect; inconclusive = small, poorly fitted or top-dose-only effect, or another doubt; inactive = no such curve, though single readings can be large; an effect the other way counts as inactive or inconclusive.
# Assays:
# [1] = P-glycoprotein substrates identified in KB-3-1 adenocarcinoma cell line, qHTS therapeutic library screen (AID 1346986); note: nearly all actives have a fitted effect of over 60% in size
# Outline: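 72 h cell-killing screen, 500 cells/well, CellTiter-Glo luminescence. Paired lines KB-3-1/KB-8-5-11; P-gp dependence checked by tariquidar co-treatment and HEK-293 MDR-19 versus empty-vector cells.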
# [2] = P-glycoprotein substrates identified in KB-8-5-11 adenocarcinoma cell line, qHTS therapeutic library screen (AID 1346987); note: nearly all actives have a fitted effect of over 65% in size; for activity change, negative = cytotoxicity: series mostly up to about 44 µM
# Outline: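 Compounds are pinned in dose-response onto KB-8-5-11 cells (500 cells/well, colchicine-free medium) and left 72 h at 37 degree C. CellTiter-Glo luminescence then yields AC50 values.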
SMILES,Potency [1],Potency [2],outcome [1],"activity change, negative = cytotoxicity [2]"
CC(=O)OCC1=C[C@@H]2OC(=O)C3=CO[C@@H](O[C@@H]4O[C@H](CO)[C@@H](O)[C@H](O)[C@H]4O)[C@H]1[C@@H]32,inactive,inactive,–,–
COc1cc(/C=C/C(=O)O[C@H]2C[C@@H]3C(C(=O)O)=CO[C@@H](O[C@@H]4O[C@H](CO)[C@@H](O)[C@H](O)[C@H]4O)[C@@H]3[C@H]2C)ccc1O,inactive,inactive,–,–
NC(Cc1c[nH]c2ccc(O)cc12)C(=O)O (configuration not stated),inactive,inactive,–,–
CCC(C)(C)C1CCc2c(sc(NC(=O)c3ccc(Br)cc3)c2C#N)C1 (configuration not stated),inactive,inactive,–,–
CC(=O)NC(C(=O)OC1CCC(C)(C)C2CC=C3C(=O)OCC3C12C)C(C)C (configuration not stated),inactive,inactive,–,–
CC1(C)COC(=O)[C@@H]1O[C@@H]1O[C@H](CO)[C@@H](O)[C@H](O)[C@H]1O,inactive,inactive,–,–
COC(=O)C1=CO[C@@H](O[C@@H]2O[C@H](CO)[C@@H](O)[C@H](O)[C@H]2O)/C(=C\CO)[C@@H]1CC(=O)OCCc1ccc(O)cc1,inactive,inactive,–,–
COC(=O)C1=COC(OC2OC(CO)C(O)C(O)C2O)C2C(C)C(OC(C)=O)C(OC(=O)c3ccccc3)C12 (configuration not stated),inactive,inactive,–,–
COC(=O)c1cc(OC)cc(OC)c1C(=O)c1c(OC)cc2c(c1O)C1CCC(O)C(C)(O2)O1 (configuration not stated),inactive,inactive,–,–
O=C(O)[C@H](Cc1ccccc1)Oc1ccc(-c2ccccc2)cc1,inactive,inactive,–,–
C[C@H]1CC[C@@]2(OC1)O[C@H]1CC3C4CC[C@H]5C[C@@H](O[C@@H]6O[C@H](CO)[C@H](O[C@@H]7O[C@H](CO)[C@@H](O)[C@H](O[C@@H]8OC[C@@H](O)[C@H](O)[C@H]8O)[C@H]7O[C@@H]7O[C@H](CO)[C@@H](O)[C@H](O)[C@H]7O)[C@H](O)[C@H]6O)[C@H](O)C[C@]5(C)C4=CC(=O)[C@]3(C)[C@H]1[C@@H]2C (some centres not stated),–,–,inactive [at 9.29 µM],4.95% [at 9.29 µM]

# From PubChem BioAssay (NCATS)
